Screening data from PubChem BioAssay.
Rows were chosen to be rich in hits. Some 0.9% of all compounds tested hit in one or more screens of this group.
TAR Tat displ: TAR RNA-Tat peptide displacers, HIV-1, primary screen, biochemical, FRET, FAM/TAMRA-labeled Tat; HIV-1 TAR RNA, Tat peptide displacement FRET; active compounds read high; z-score (test concentration not listed); 100,000 compounds, 0.6% hits; active = z-score of 3 or more in at least 2 runs
CDC25B-CDK2 inh: primary biochemical HTRF screen for blockers of M-phase inducer phosphatase 2 binding to CDK2/cyclin A. P30305+P24941. HTRF CDC25B-CDK2/CyclinA binding, anti-His/anti-Flag; active compounds read high. z-score (test concentration not listed). 94,000 compounds, 0.72% hits. AID 1259370, 2018; in the data active = z-score above about 3.2
* hit, by the source's call; . = no result given.

SMILES | TAR Tat displ | CDC25B-CDK2 inh
O=C(Cn1nc2c(cc1=O)CCCC2)Nc1ccc2c(c1)OCO2 | 6.2* | .
CCOC(=O)c1[nH]c2sc3c(c2c1N)CCCC3 | 5.2* | 17*
O=C(NC1CCCc2ccccc21)C1=Cc2cc(Cl)ccc2OC1 (centres undefined) | . | -1.4
CC1=NN(c2cccc(C(=O)O)c2)C(=O)C1 | 0.21 | -1.1
CCCCOC(=O)c1c(N)n(-c2ccccc2OC)c2nc3ccccc3nc12 | . | 1.6
O=c1[nH]c2ccc(NCc3ccc(-c4ccc(Cl)cc4)o3)cc2[nH]1 | -3.1 | 10*
Cc1nc(C)c(C(=O)NC2CCCCCCCCCCC2)s1 | 0.01 | -1.2
CNC(=O)CCc1nc2sc3c(c2c(=O)[nH]1)CCCCC3 | 0.79 | .
COc1ccc(C2CC(=O)N3CN(c4ccc(C)c(C)c4)CSC3=C2C#N)c(OC)c1 (centres undefined) | -1.4 | 3.7*
COc1ccc2nc3oc(C(=O)NC4CCCCC4)cc3cc2c1 | 0.98 | .
COc1cccc(-c2nnc(-c3cc([N+](=O)[O-])ccc3Oc3cncc(Cl)c3)o2)c1 | . | -1.3
CCn1c(=O)sc2cc(S(=O)(=O)N3CCN(C(=O)c4cnccn4)CC3)ccc21 | -0.19 | .
O=C(O)c1cc(O)ccc1O | 3.2 | .
BrC=C=CCN(CC=C=CBr)Cc1ccccc1 | . | 4.3*
Cn1cc(S(=O)(=O)c2ccccc2)c(=O)c2cc(Cl)ccc21 | 2.4 | -2
CCC(C)NC(=O)c1ccc2c(c1)N=C(C)c1cc(C)ccc1S2 (centres undefined) | 5.9* | -1.9
Cn1c(SCC(=O)Nc2ccc3[nH]c(=O)[nH]c3c2)nnc1-c1ccccc1 | 0.78 | -0.17
O=C(Nc1cccc2nsnc12)c1nc(-n2cnnc2)ccc1Br | 2.5 | .
Cn1ccnc1S(=O)(=O)/C(C#N)=C/c1ccc(C(F)(F)F)cc1 | . | -2.8
O=c1[nH]c2ccc(NCc3ccc(-c4ccccc4F)o3)cc2[nH]1 | -1.2 | 4.7*
COC(=O)C1=C(C)Nc2[nH]c(=O)[nH]c(=O)c2C1c1ccc(Br)cc1 (centres undefined) | 1.1 | 3.6*
CC1(C)CC(=O)C2=C(C1)Nc1ccccc1NC2c1ccccc1F (centres undefined) | -14 | -1
CC(=O)C(C(C)=O)C1=C([N+](=O)[O-])C(=O)C(=O)c2ccccc21 | . | 3.5*
COc1ccc2cc3c(nc2c1)N(S(=O)(=O)c1ccc(C)cc1)CC3 | 0.15 | -1.6
CCOC(=O)CS(=O)(=O)c1cc2c(cc1N)n(C)c(=O)c(=O)n2C | 0.29 | .
SMILES | TAR Tat displ | CDC25B-CDK2 inh
O=C(O)c1cnc[nH]1 | . | 3.9*
Cc1ccc2cc(NC(=O)C3CC(=O)N(Cc4ccc(F)cc4)C3)ccc2n1 (centres undefined) | . | 6.6*
COc1ccc(-c2cc(NCc3ccccc3)n3cnnc3n2)cc1 | -0.26 | -0.04
CCOC(=O)N1CCN(S(=O)(=O)c2ccc(C)cc2)C1C(C)C (centres undefined) | -0.39 | -1.4
O=C(CCc1nc(-c2ccco2)no1)Nc1ccncc1 | 1.2 | 6.6
Cc1cc(-c2ccc(S(=O)(=O)Nc3ccc(F)c(Cl)c3)o2)n[nH]1 | 1.2 | .
O=C(OCc1ccc(Cl)cc1Cl)c1cccs1 | . | -0.78
CC(=O)Nc1nc(C)c(-c2csc(NCc3ccccc3)n2)s1 | . | 6.8*
COc1ccc(C2c3c(oc4ccc(Cl)cc4c3=O)C(=O)N2CCCN2CCOCC2)cc1OC (centres undefined) | 1.3 | .
Cc1ccc2c(c1)-c1cc(C)nn1C(c1cc(C)ccc1O)N2 (centres undefined) | 2.2 | 1.4
Cc1cc(C(=O)N(C)C2CCCCC2)on1 | . | -0.98
CC(=O)Oc1ccc2ccccc2c1-c1c(OC(C)=O)ccc2ccccc12 | -0.52 | -2
O=C(CSc1ncnc2c1sc1cccc(F)c12)N1CCCCC1 | -0.7 | .
CCCCNS(=O)(=O)c1ccc(OC)c(-c2nnc3c4ccccc4c(C)nn23)c1 | 0.13 | -1.5
CCOc1ccc2ncc(S(=O)(=O)c3ccc(C)cc3)c(N(CC)CC)c2c1 | -0.35 | 0.9
COc1cccc(C2CC(=O)N3CN(c4ccc(Br)cc4)CSC3=C2C#N)c1OC (centres undefined) | -3.1 | 5.9*
O=C1NC(=S)N/C1=C/c1ccc(-c2cc(C(=O)O)ccc2Cl)o1 | . | 3.6*
O=C(CSc1nnc(-c2cccnc2)o1)NC1CCCC1 | 4.6* | 0.52
Cc1c(C(=O)N2CCCC2)c(S(=O)(=O)NC2CCCc3ccccc32)c(C)n1C (centres undefined) | 0.35 | .
CCSc1ncc(CO)n1Cc1ccc(OC)cc1 | 1.9 | .
CCN(CC(=O)N/N=C(/C)C(=O)O)c1ccccc1 | . | -1.3
O=C(Cn1ncc2c1-c1ccccc1OC2)N1CCCC1 | . | -1.1
COc1ccc2c(c1)oc(=O)c1ccccc12 | 0.03 | -1.7
Cc1ccc(-c2csc(-c3cc4c([nH]c3=O)CC(c3ccccc3)CC4=O)n2)cc1 (centres undefined) | -6.3 | -0.21
COc1cccc(-c2nc(=S)c3c([nH]2)Oc2c(cccc2OC)C3)c1O | 35* | 7.4
SMILES | TAR Tat displ | CDC25B-CDK2 inh
CS(=O)(=O)Nc1ccc2c(c1)N(S(C)(=O)=O)CCC2 | 1.8 | .
O=C(NCCCO)c1c(O)nc2ccccn2c1=O | 1.1 | -1.6
CCOc1ccc(C2C3=C(CCCC3=O)NC3=C2C(=O)c2ccccc23)cc1 (centres undefined) | -0.77 | -2.1
C=CCNC(=O)Nc1ccc2nc3c4ccccc4c4ccccc4c3nc2c1 | . | 21*
CCOC(=O)CNC(=O)NCc1c(-n2cccc2)sc2c1CCN(CC)C2 | -7.3 | .
COCCNC(=O)Nc1ccc2nc(NS(C)(=O)=O)sc2c1 | 0.39 | .
O=C(O)C1CCN(S(=O)(=O)c2ccccc2Br)CC1 | 0.48 | 1
CCOC(=O)c1nc2ccccc2[nH]c1=O | -0.31 | 18*
CCCN1C(=O)C2(/C(=C(/O)c3ccc(C)c(F)c3)C(=O)C(=O)N2CC2CCCO2)c2ccccc21 (centres undefined) | -0.71 | -0.53
Cc1ccc(CSc2nc(=O)c3c(n2C)NC(=O)CC3c2ccc(O)c(O)c2)cc1 (centres undefined) | 26* | -0.12
O=C(Nc1cccnc1)c1ccc2cccc(O)c2n1 | 6.4* | .
CNC(=O)N(C1=NCC(C)(C)S1)c1ccc(Cl)cc1 | . | -0.71
C=CCN(CC=C)S(=O)(=O)c1ccc(NC(=O)c2csnn2)cc1 | 0.07 | 0.5
CCN1CCN(C(=O)c2c(C)oc3ncnc(N4CCCCC4)c23)CC1 | -0.83 | .
Cc1ccc(C)c(S(=O)(=O)Nc2ccc3oc(C)c(C(=O)O)c3c2)c1 | 14* | 0.27
CN1C(C(=O)Nc2sc3c(c2C#N)CCC3)=CC(c2ccco2)=NS1(=O)=O | 6.1* | -0.91
CCOCCCNC(=O)c1ccc2c(=O)[nH]c3c(C(=O)NC4CCCC4)sc(=S)n3c2c1 | 2 | .
Cc1oc(C(C)(C)C)cc1C(=O)/C(C#N)=C/Nc1ccccc1 | . | 0.26
CCCNC(=S)Nc1ccc(Cl)cc1 | . | -0.64
O=C1C=CC(=O)N1Cc1ccc2c(c1)OCO2 | . | -2.6
O=C1NC(c2cccc(O)c2)c2c1n[nH]c2-c1ccco1 (centres undefined) | -0.63 | 2.3
Cc1sc2ncn(CC(=O)N3CCCC(C)C3)c(=O)c2c1S(=O)(=O)N1CC(C)CC(C)C1 (centres undefined) | . | -0.26
O=C(c1ccc2c(c1)CCN2S(=O)(=O)c1ccccc1)N1CCCC1 | 2.1 | -0.44
O=S(=O)(c1ccccc1)N1CCN(Cc2ccc3c(c2)OCO3)CC1 | 1.2 | -0.65
CC1(NC(=O)NC2CCS(=O)(=O)C2)CCS(=O)(=O)C1 (centres undefined) | 0.75 | 0.63
